p53ts 39C tox: qHTS Screen for Compounds that Selectively Target Cancer Cells with p53 Mutations: Cytotoxicity of p53ts Cells at the Nonpermissive Temperature | 130,000 tested, 1.5% active | H1299-p53A138V viability at 39C, ATP luminescence, 24 h | Potency, µM (titrated, usually from 46.1 µM), without a hit: top-dose activity change, negative = cell killing, usual class: cytotoxic; further: on the % scale 0 is the no-effect control and ±100 the full control effect; nearly all actives have a fitted effect of over 55% in size
Peg3 imprint: qHTS Assay for Compounds that Induce Erasure of Genomic Imprints. mouse ES Peg3-LacZ reporter, beta-gal luminescence, 40 h. Potency, µM (top dose mostly 60.7 µM), for the others: at the highest dose activity change, positive = activation, most hits filed as activators. 110,000 tested, 0.02% active
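Gelatin-coated wells received 300 freshly trypsinized female ES cells with a Peg3LacZ-Neo reporter on the maternal allele, then incubated 40 hours at 37C. BetaGlo was added for 5 minutes at room temperature before a single luminescence read.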
p53ts 32C kill: qHTS Screen for Compounds that Selectively Target Cancer Cells with p53 Mutations: Cytotoxicity of p53ts Cells at the Permissive Temperature; H1299-p53A138V at 32C, ATP luminescence viability, 24 h; Potency, µM (highest dose often 46.1 µM), without a hit: at the top dose activity change, negative = cytotoxicity, actives largely listed as cytotoxic; 130,000 tested, 0.93% active; AID 924, 2007;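 further: 0% = DMSO and -100% = full killing by reference compound; nearly all actives have a fitted effect of over 55% in size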
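ATP-content luminescence (ATPlite) read-out after 24 h compound exposure at 32C in H1299-p53A138V cells (600/well). Tested up to 46 uM. Normalized to DMSO (0%) and 100 uM tamoxifen (100% killing); Hill-fit AC50.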
* marks the source's active call; other numbers are inactive results; ? = inconclusive; / = not tested or not shown; ! = not active in a repeat; [ ] = another dose, or the depositor's remark. Rows were chosen to be rich in hits. Some 1.8% of all compounds tested hit in one or more screens of this group. The call rests on the fitted dose curve; in most records, active means well fitted curve in the direction sought with a large enough effect; inconclusive means small, poorly fitted or top-dose-only effect, or another doubt; inactive means no such curve, though single readings can be large; an effect the other way counts as inactive or inconclusive. Potency means the concentration at half of the fitted maximal effect.

SMILES	p53ts 39C tox	Peg3 imprint	p53ts 32C kill
CCN(CC)CCCNC(=O)c1cc2c(-c3ccc(Cl)cc3)nn(C)c2s1	-19%	-33%	-4%
CCOC(=O)CCN1C(=O)[C@H]2[C@H]3[C@H](O)[C@H](O)C/C(=N/OCc4ccccc4)[C@H]3CC[C@@H]2C1=O	5%[9.22 µM]	/	-8%[9.22 µM]
CCC1CCCCN1S(=O)(=O)c1ccc(C(=O)Nc2nnc(-c3cccs3)o2)cc1 (stereo not drawn)	16µM*	-26%	2%
O=C(Nc1ccc2c(c1)OCO2)c1ccc(Br)s1	?	-46%	13µM*
CSc1ccc(/C=C/c2nc3ccccc3n2S(=O)(=O)c2ccc(F)c(C)c2)cc1	4µM*	-26%[10.9 µM]	7.9µM*
Cc1ccc2nc(/C(C#N)=N/O)[nH]c2c1	?	-14%	7.9µM*
COc1ncc2nc(-c3cn(C)c4ccccc34)c(=O)n(C)c2n1	13%	8%	0%
CCCCCn1c(NCc2ccc(OC)cc2)nc2ccccc21	16µM*	-20%[10.9 µM]	?
O=C(Nc1ccc(-c2noc(CCc3ccccc3)n2)cc1)c1ccco1	10µM*	-61%	?
Cc1ccc(S(=O)(=O)NCc2cn3c(C)csc3n2)cc1	11%	-10%	-3%
Cc1cc(C)cc(NC(=O)CSc2oc(-c3ccco3)nc2S(=O)(=O)c2ccc(Cl)cc2)c1	6.3µM*	-29%[10.9 µM]	10µM*
CCn1cc2nc(SCc3ccccc3)n(Cc3ccc(C)cc3)c(=O)c2n1	54%	-15%[10.9 µM]	-1%
O=C(NCC(c1cccnc1)N1CCN(Cc2ccccc2)CC1)C(=O)Nc1ccc(Cl)cc1 (stereo not drawn)	-14%	-11%[10.9 µM]	-13%
Cc1ccc2c(c1Br)C(O)(CC(=O)c1ccc(F)cc1)C(=O)N2 (stereo not drawn)	-11%	-4%[10.9 µM]	-2%
COc1ccc(CCN2CCC(CNC(=O)c3cnn(-c4cccc(Cl)c4)c3C3CCN(C(=O)OC(C)(C)C)CC3)CC2)cc1	?	-3%[10.9 µM]	?
CCOC(=O)c1ccc(N=c2sc(C(=O)OC)cc(=O)n2CCCN2CCOCC2)cc1	105%	-31%	18%
COc1ccccc1-c1cc(C(=O)NCc2ccccc2)c2c(-c3ccc(C)cc3)[nH]nc2n1	-5%	-16%[10.9 µM]	7%
COc1ccccc1-c1cc(C(F)(F)F)nc(S(=O)(=O)CCCC(=O)Nc2ccccc2F)n1	3.2µM*	-11%[10.9 µM]	?
CC(C)COc1ccc(C(=O)NCC2(N3CCN(C)CC3)CCCCC2)cc1	-16%	-13%[10.9 µM]	-6%
CC1CCN(S(=O)(=O)c2ccc3c(c2)N(CC(=O)NCc2ccccc2Cl)C(=O)CS3)CC1	-23%	-10%[10.9 µM]	-3%
CCOCCCn1c(=N)c(C(=O)NC(C)c2ccccc2)cc2c(=O)n3cccc(C)c3nc21 (stereo not drawn)	?	-14%[10.9 µM]	-3%
Cc1oc(-c2ccccc2F)nc1Cn1c(SCc2cccc(Cl)c2)nc2ccncc21	?	-12%[10.9 µM]	6%
COc1ccc(Cl)cc1NC(=O)CCS(=O)(=O)c1nc(-c2cccs2)cc(C(F)(F)F)n1	?	-13%[10.9 µM]	?
Cc1ccc(Cn2c(SCC(=O)NCc3ccc(Cl)cc3)nc3ccsc3c2=O)cc1	?	?	-4%
CC(=O)c1ccc(S(=O)(=O)Nc2ccc(-c3ccc(N4CCCCCC4)nn3)cc2)cc1	?	21%[10.9 µM]	?
SMILES	p53ts 39C tox	Peg3 imprint	p53ts 32C kill
Cc1ccc(CNCc2ccc3c(c2)n(C)c(=O)n3C)cc1	16%	-10%[10.9 µM]	-13%
N#C/C(=C\c1ccc(-c2cccc(Cl)c2)o1)C(=O)Nc1cccc(C(F)(F)F)c1	13µM*	-20%[10.9 µM]	-1%
CC(=O)Nc1cccc(NC(=O)Nc2ccc(C(C)=O)cc2)c1	?	-8%	?
C[C@@H](/C=C\c1cccc(Oc2ccc(F)cc2)c1)N(O)C(N)=O	32µM*	-30%	32µM*
COc1ccccc1-c1nc(-c2ccc(C)nc2OC)no1	?	-32%	?
C=CCN1C(=O)C2C(C(=O)NCc3ccccc3)C3(C)C=CC2(O3)C1C(=O)NC(C)(C)C (stereo not drawn)	-1%	10µM*	10%
CCCSCCCNC(=O)C1CCN(c2nn3cc(-c4ccc(F)cc4)nc3s2)CC1	/	/	-6%
CCCSc1ncnc2c1oc1ccccc12	-7%	-8%	0%
COc1cc2c(cc1OC)C(c1cc(OC)c(O)c(OC)c1)CC(=O)N2 (stereo not drawn)	24%	23%[10.9 µM]	-7%
O=S(=O)(c1ccc(C2CCCCC2)cc1)N1CCN(c2cc(Cl)ccc2Cl)CC1	14%	?	0%
Cc1cccn2cc(-c3ccccc3)nc12	?	-82%	13µM*

High-throughput results from PubChem BioAssay.
